These results are taken from PubChem BioAssay (EPA / NIEHS).

The structures appear in SMILES notation. Where “and” joins values, the source holds several entries; their conditions need not be identical. Equal values may be shown once. Results filed as inconclusive are left out. Where a structure was tested more than once in an assay, its records may differ in their call. Calls of active or inactive are those of the source. How the source made its calls: active means hit-call score of the fitted dose curve at least 0.9, where 1 is the maximum; inconclusive means response in the unintended direction; inactive means score below 0.9.

Chain of human Retinoid X Receptor beta (RXRb), RXRB (gene 6257) (P28702 whole entry, looked up): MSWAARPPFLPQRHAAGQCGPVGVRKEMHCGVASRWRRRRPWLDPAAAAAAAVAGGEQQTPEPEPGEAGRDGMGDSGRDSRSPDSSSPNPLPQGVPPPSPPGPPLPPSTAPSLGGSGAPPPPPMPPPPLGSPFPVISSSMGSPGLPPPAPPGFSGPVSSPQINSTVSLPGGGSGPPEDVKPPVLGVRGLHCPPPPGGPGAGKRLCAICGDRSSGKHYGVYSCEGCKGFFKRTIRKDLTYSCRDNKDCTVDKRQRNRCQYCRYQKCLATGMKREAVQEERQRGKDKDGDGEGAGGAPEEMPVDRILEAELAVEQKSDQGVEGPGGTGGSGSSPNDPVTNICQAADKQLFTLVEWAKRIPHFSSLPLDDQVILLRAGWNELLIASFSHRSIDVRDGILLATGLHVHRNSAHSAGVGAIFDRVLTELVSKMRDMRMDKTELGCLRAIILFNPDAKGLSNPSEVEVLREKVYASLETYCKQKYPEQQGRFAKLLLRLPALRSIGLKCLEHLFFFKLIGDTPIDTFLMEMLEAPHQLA

This assay concerns the target human Retinoid X Receptor beta (RXRb), RXRB (gene 6257) (UniProt P28702). As to the kind of experiment: ATG_RXRb_TRANS: Attagene TRANS-FACTORIAL HepG2 Assay for human Retinoid X Receptor beta (RXRb) (AID 2283013). Here is the method: ATG_TRANS is a cell-based, multiplexed-readout assay that uses HepG2, a human liver cell line, with measurements taken at 24 hours after chemical dosing in a 24-well plate.ATG_RXRb_TRANS is one of 30 assay component(s) measured or calculated from the ATG_TRANS assay. It is designed to make measurements of mRNA induction, a form of inducible reporter, as detected with fluorescence intensity signals by Reverse transcription polymerase chain reaction (RT-PCR) and Capillary electrophoresis technology.Data from the assay component ATG_RXRb_TRANS was analyzed into 1 assay endpoint. This assay endpoint, ATG_RXRb_TRANS, was analyzed in the positive analysis fitting direction relative to DMSO as the negative control and baseline of activity. Using a type of inducible reporter, measures of mRNA for gain-of-signal activity can be used to understand the reporter gene at the transcription factor-level as they relate to the gene RXRB. Furthermore, this assay endpoint can be referred to as a primary readout, because this assay has produced multiple assay endpoints where this one serves a reporter gene function. To generalize the intended target to other relatable targets, this assay endpoint is annotated to the nuclear receptor intended target family, where the subfamily is non-steroidal.
Human liver HepG2 cells are transiently transfected with multiple reporter transcription units (MRTUs) in 6-well plates using FuGene 6 reagent (Roche; 3 ml FuGene/1 mg DNA). The MRTU constructs are regulated by a cis-regulating element (promoter). […] A major difference between the CIS and TRANS system is that in CIS activities of endogenous TFs are measured, whereas the TRANS assay evaluates changes in activities of exogenous, chimeric NR-Gal4 proteins. […] At the end of 24 hour incubation, total RNA was isolated using TriZol reagent (Invitrogen). The isolated RNA is then reverse-transcribed using oligo(dT) primer and Mo-MLV reverse transcriptase (Invitrogen) with DNAse I (Ambion) treatment for 30 min. The one-tenth of the produced cDNA was amplified by PCR using Taq DNA polymerase (Invitrogen) and two reporter sequence-specific primers. The PCR products were fluorescently labeled by primer extension with 6-arboxyfluorescein (6-FAM) 5'-labeled reporter sequence-specific primer (2 min at 95 C, 20 s at 68 C and 10 min at 72 C) and these products were digested with 5U of HpaI (New England Biolabs) for 2h at 37 C. The fragments were purified using Qiaquick PCR columns (Qiagen), analyzed on an ABI 3130xL genetic analyzer (Applied Biosystems) with peak positions identified by using a set of X-rhodamine (ROX)-labeled MapMarker1000 molecular weight standards (BioVentures). The raw capillary electrophoresis data was processed using Attagraph software (Attagene).
Turning to `O=C(O)C(F)(F)C(F)(F)C(F)(F)C(F)(F)C(F)(F)C(F)(F)C(F)(F)F`, the AC50 was 57 µM (active) and 37.4 µM (active) and 56.2 µM (active); the compound was called inactive.

In the case of `CC1(c2ccc(Oc3ccccc3)cc2)OC(=O)N(Nc2ccccc2)C1=O` (stereo not given), the call was inactive.

Turning to `Clc1ccccc1-c1nnc(-c2ccccc2Cl)nn1`, the result was inactive.

With `OCCOc1ccccc1`, the call was inactive.

`CCS(=O)(=O)c1cccnc1S(=O)(=O)NC(=O)Nc1nc(OC)cc(OC)n1`: the outcome was inactive.

As to `CCC(C)(NC(=O)c1cc(Cl)c(C)c(Cl)c1)C(=O)CCl` (stereo not given), the compound was classed as inactive.

For the compound `O=[N+]([O-])c1c(Cl)c(Cl)c(Cl)c(Cl)c1Cl`, the outcome was inactive.

As for `COC(=O)c1ccccc1CS(=O)(=O)NC(=O)Nc1nc(OC)cc(OC)n1`, the result was inactive.

`O=S(=O)(O)C(F)(F)C(F)(F)C(F)(F)C(F)(F)C(F)(F)C(F)(F)C(F)(F)C(F)(F)F`: the result was inactive and the AC50 is 161 µM (active).

Regarding `CCOC1Oc2ccc(OS(C)(=O)=O)cc2C1(C)C` (stereo not given), the outcome was inactive.

Regarding `ClC1C(Cl)C(Cl)C(Cl)C(Cl)C1Cl` (stereo not given), the outcome was inactive; the AC50 is 31.1 µM (active) and 26.2 µM (active).

As for `CCOCN(C(=O)CCl)c1c(C)cccc1CC`, the compound was called inactive.

For the compound `CNC(=O)/C=C(\C)OP(=O)(OC)OC`, the call was inactive.

`[2H]C1([2H])[n+]2ccccc2-c2cccc[n+]2C1([2H])[2H]`: the call was inactive.

Turning to `CC(C)OC(=O)Nc1cccc(Cl)c1`, the call was inactive.

For the compound `CC[C@H](C)[C@H]1O[C@]2(C=C[C@@H]1C)C[C@@H]1C[C@@H](C/C=C(\C)[C@@H](O[C@H]3C[C@H](OC)[C@@H](O[C@H]4C[C@H](OC)[C@@H](O)[C@H](C)O4)[C@H](C)O3)[C@@H](C)/C=C/C=C3\CO[C@@H]4[C@H](O)C(C)=C[C@@H](C(=O)O1)[C@]34O)O2` (tested in a mixture with another compound), the outcome was inactive.

For `COc1nn(CSP(=S)(OC)OC)c(=O)s1`, the compound was called inactive.

Turning to `C[C@H]1[C@H](c2ccc(Cl)cc2)SC(=O)N1C(=O)NC1CCCCC1`, the compound was called inactive.

As for `Oc1cc(Cl)ccc1Oc1ccc(Cl)cc1Cl`, the AC50 is 7.45 µM (active) [middle of 7 runs].

Regarding `O=C1c2ccccc2C(=O)N1SC(Cl)(Cl)Cl`, the compound was classed as inactive.

Consider `O=C(O)COc1ccc(Cl)cc1Cl`, for which the compound was called inactive.

Take `CNC(=O)Oc1cccc(N=CN(C)C)c1`: the call was inactive.

Regarding `CCc1ccc(C(=O)NN(C(=O)c2cc(C)cc(C)c2)C(C)(C)C)cc1`, the call was inactive.

For the compound `C#CCN1C(=O)COc2cc(F)c(N3C(=O)C4=C(CCCC4)C3=O)cc21`, the compound was called inactive.

On to `O=[N+]([O-])/N=C1\NCCN1Cc1ccc(Cl)nc1`, for which the compound was classed as inactive.

As for `CCC(C)Nc1c([N+](=O)[O-])cc(C(C)(C)C)cc1[N+](=O)[O-]` (stereo not given), the outcome was inactive.

As for `COP(=S)(OC)Oc1ccc([N+](=O)[O-])cc1`, the call was inactive.

`N#CN`: the call was inactive.

In the case of `CC(C)N(C(=O)COc1nnc(C(F)(F)F)s1)c1ccc(F)cc1`, the compound was called inactive.

Turning to `Cc1cc(C)nc(NC(=O)NS(=O)(=O)c2ccccc2C(=O)OC2COC2)n1`, the call was inactive.

Consider `O=C(O)CCCOc1ccc(Cl)cc1Cl`, for which the AC50 is 27 µM (active) and the compound was called inactive.

For the compound `CCCN(CCOc1c(Cl)cc(Cl)cc1Cl)C(=O)n1ccnc1`, the compound was called inactive.

As for `CCOc1nc(NC)nc(NC(=O)NS(=O)(=O)c2ccccc2C(=O)OC)n1`, the result was inactive.

As for `COC(=O)c1ccccc1S(=O)(=O)NC(=O)Nc1nc(C)nc(OC)n1`, the compound was classed as inactive.

Regarding `COP(=S)(OC)Oc1ccc(SC)c(C)c1`, the outcome was inactive.

On to `CC(C)(C)C(O)C(Oc1ccc(Cl)cc1)n1cncn1` (stereo not given), for which the outcome was inactive.
